Unmarked numbers belong to inactive results. Calls of active or inactive are those of the source.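 Rule for the calls, unless noted: active = mean inhibition above 46.68%, the untreated control wells mean plus 3 SD; inactive = the rest.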

Results on 8 compounds are retold here after PubChem BioAssay.

Assay [1] concerns the target Nuclear receptor coactivator 3 (Homo sapiens) (UniProt Q9Y6Q9). In words: SRC3 coactivator transcriptional activity inhibitors, confirmation, cell-based, luminescence, quadruplicate (AID 588792;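 active = mean inhibition over 43.08%, the solvent-only control mean plus 3 SD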;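 note: 0% = DMSO treated cells and 100% = gossypol at 36 µM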). The conditions noted are these: HEK293 GAL4-SRC3 luciferase reporter, at 3.6 µM, stronger effect = higher value.
The test system of assay [2] is transactivating tegument protein VP16 (Human herpesvirus 1), Gal4-VP16 luciferase reporter. The assay can be described thus: VP16 transactivation inhibitors, counter-screen for SRC3 inhibitor project, cell-based, luminescence, high throughput (AID 588794; in the data active = inhibition above about 30%). The conditions noted are these: mammalian cells, VP16-driven luciferase reporter luminescence; at 3.6 µM; stronger effect = higher value.

The target of assay [3] is Nuclear receptor coactivator 1 (Homo sapiens) (UniProt Q15788). The assay can be described thus: SRC1 coactivator transcriptional activity inhibitors, confirmation, cell-based, luminescence, quadruplicate (AID 588820).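 Note: 0% = DMSO wells and 100% = gossypol 36 µM treated wells.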 The conditions noted are these: HEK293 GAL4-SRC1 luciferase reporter, at 3.6 µM, stronger effect = higher value.
Chain of Nuclear receptor coactivator 1 (Homo sapiens) (Q15788 whole entry, looked up, the tested form may be a part): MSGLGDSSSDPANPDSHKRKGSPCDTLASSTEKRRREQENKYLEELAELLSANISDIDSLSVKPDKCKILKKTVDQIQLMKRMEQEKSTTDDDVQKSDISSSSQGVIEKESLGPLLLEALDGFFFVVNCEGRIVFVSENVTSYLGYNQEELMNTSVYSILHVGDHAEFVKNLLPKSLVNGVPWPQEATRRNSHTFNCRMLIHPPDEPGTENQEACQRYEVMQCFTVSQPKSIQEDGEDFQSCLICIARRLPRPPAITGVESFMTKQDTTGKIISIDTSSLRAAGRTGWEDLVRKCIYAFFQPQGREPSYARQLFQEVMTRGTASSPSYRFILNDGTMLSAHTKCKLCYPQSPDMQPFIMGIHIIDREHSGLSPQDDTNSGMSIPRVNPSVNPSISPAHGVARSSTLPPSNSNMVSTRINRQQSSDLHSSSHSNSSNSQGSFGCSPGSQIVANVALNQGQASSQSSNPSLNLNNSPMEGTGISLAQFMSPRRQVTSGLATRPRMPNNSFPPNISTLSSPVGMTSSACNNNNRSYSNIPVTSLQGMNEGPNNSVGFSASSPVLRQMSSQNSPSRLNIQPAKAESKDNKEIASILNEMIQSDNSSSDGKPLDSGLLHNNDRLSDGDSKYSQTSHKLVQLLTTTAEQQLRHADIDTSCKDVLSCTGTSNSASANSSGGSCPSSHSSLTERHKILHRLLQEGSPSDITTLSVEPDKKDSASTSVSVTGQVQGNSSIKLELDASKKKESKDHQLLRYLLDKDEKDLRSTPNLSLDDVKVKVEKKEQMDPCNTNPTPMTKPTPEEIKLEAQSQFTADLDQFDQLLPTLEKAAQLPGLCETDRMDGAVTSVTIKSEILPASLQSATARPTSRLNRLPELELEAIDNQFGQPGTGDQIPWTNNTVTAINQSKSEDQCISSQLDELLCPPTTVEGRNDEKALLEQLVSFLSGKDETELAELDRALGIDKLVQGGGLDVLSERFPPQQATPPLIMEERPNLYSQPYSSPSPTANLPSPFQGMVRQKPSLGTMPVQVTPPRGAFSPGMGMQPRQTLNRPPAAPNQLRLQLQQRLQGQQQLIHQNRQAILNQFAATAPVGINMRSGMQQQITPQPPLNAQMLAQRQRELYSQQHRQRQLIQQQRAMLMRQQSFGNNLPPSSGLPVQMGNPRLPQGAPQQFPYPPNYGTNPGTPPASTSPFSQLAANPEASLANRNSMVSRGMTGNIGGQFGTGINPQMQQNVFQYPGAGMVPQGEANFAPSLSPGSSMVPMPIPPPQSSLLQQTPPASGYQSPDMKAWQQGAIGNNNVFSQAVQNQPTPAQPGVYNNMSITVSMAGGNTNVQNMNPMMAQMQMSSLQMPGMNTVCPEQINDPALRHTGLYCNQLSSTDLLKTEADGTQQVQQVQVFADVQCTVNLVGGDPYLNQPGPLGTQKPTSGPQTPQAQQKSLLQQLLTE
Assay [4] is described as follows: VP16 transactivation inhibitors, counter-screen for SRC1 inhibitor project, cell-based, luminescence, high throughput (AID 588824; in the data active = inhibition above about 25%). The conditions noted are these: cell-based VP16 transactivation luciferase luminescence; at 3.6 µM; stronger effect = higher value.
Assay [5] concerns transactivating tegument protein VP16 (Human herpesvirus 1). In words: VP16 transactivation reporter inhibitors, counter-screen for SRC2 inhibitor project, cell-based, luminescence, single concentration (AID 652007; in the data active = inhibition above about 36%). The conditions noted are these: cell-based VP16 transactivation luciferase reporter, at 8.9 µM, stronger effect = higher value.
The target of assay [6] is Nuclear receptor coactivator 2 (Homo sapiens) (UniProt Q15596). In words: SRC2 coactivator transcriptional activity inhibitors, confirmation, cell-based, luminescence, HEK293, triplicate (AID 652008;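 active = mean inhibition above 46.5%, the solvent-only control mean plus 3 SD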;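 note: 0% = DMSO-treated cells and 100% = Gossypol at 36 µM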). The conditions noted are these: HEK293 GAL4-SRC2 luciferase reporter, at 8.9 µM, stronger effect = higher value.
Chain of Nuclear receptor coactivator 2 (Homo sapiens) (Q15596 whole entry, looked up, the tested form may be a part): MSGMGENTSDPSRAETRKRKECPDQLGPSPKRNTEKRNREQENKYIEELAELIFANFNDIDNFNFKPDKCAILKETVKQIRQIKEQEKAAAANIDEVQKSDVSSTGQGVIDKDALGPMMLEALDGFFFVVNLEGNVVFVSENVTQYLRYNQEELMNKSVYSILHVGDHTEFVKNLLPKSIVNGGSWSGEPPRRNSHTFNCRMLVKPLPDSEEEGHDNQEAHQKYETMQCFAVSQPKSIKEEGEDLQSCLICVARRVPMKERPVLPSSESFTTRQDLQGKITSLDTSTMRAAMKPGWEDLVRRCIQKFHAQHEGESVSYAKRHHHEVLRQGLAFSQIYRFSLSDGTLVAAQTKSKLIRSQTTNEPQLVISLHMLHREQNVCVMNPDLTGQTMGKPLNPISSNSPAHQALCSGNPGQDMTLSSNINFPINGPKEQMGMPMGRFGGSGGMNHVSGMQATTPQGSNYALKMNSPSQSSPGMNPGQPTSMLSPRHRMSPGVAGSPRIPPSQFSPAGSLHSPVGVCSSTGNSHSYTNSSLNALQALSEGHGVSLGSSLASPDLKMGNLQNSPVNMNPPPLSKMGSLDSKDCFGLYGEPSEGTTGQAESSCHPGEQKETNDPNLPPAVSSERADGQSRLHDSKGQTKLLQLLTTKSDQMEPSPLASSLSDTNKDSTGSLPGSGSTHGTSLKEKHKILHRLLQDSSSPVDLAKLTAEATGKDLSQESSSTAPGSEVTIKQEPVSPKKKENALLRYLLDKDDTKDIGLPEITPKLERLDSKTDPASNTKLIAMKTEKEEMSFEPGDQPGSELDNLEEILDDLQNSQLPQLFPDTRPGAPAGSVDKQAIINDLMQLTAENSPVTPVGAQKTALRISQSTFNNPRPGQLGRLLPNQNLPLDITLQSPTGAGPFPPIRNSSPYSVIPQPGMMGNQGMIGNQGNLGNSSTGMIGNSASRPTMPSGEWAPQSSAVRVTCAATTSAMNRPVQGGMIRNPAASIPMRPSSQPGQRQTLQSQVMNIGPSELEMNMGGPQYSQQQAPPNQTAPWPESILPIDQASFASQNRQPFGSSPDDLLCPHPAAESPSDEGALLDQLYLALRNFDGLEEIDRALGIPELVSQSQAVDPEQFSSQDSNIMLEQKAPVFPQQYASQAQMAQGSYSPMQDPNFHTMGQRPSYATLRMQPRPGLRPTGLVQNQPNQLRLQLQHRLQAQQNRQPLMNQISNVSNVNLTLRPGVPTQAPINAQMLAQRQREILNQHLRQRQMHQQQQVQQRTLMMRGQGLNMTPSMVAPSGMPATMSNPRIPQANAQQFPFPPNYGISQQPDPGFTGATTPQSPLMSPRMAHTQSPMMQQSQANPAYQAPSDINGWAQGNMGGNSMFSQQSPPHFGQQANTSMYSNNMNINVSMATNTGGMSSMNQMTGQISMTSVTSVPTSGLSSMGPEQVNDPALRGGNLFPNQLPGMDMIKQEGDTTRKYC

Chain of Nuclear receptor coactivator 3 (Homo sapiens) (Q9Y6Q9 whole entry, looked up, the tested form may be a part): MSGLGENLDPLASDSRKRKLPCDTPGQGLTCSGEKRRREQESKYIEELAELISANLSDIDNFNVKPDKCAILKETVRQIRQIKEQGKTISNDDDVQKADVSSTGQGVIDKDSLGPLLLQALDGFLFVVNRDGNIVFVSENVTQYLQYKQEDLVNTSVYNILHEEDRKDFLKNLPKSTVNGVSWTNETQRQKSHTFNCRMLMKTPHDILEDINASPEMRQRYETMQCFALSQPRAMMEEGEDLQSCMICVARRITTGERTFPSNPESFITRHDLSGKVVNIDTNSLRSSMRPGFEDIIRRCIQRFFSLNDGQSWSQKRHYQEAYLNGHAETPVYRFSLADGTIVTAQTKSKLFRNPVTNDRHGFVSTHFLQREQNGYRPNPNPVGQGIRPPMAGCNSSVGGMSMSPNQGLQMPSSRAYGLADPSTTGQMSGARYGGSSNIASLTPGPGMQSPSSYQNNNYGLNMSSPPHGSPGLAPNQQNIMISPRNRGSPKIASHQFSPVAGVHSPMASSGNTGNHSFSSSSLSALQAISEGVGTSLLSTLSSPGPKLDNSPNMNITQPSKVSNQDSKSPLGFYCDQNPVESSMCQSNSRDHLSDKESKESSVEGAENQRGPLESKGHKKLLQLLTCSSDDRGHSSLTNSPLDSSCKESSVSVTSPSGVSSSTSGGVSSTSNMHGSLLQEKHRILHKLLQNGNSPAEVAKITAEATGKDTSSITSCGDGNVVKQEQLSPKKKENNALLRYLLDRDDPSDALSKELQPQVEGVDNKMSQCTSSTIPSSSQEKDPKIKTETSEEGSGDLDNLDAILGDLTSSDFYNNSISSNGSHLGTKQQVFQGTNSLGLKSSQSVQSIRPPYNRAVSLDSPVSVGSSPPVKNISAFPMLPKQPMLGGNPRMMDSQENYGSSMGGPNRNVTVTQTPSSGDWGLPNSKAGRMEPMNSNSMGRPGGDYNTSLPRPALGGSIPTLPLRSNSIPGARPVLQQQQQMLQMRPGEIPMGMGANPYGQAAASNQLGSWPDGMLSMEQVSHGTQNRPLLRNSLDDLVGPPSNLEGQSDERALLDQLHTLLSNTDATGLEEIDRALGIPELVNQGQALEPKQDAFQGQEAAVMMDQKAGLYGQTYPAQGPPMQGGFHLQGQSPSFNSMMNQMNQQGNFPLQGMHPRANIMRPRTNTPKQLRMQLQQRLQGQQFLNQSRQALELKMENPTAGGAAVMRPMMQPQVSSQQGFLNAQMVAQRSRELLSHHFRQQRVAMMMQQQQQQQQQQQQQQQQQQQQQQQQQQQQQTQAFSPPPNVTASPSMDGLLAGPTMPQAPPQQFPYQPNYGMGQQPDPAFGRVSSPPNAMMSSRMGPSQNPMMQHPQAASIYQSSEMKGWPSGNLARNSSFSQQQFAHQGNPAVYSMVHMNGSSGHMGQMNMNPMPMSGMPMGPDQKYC

In the case of `C=C1C(=O)OC2CC1C(O)CC(C)=CCCC(C)=CC(O)CC2C` (stereo not drawn), the inhibition in assay [1] was 22.9%; in assay [2], 42.7% (active); in assay [3], 27.9%; in assay [4], 49.7% (active); in assay [5], 23.9%; in assay [6], 50.8% (active).
As to `COC(=O)c1cccc2c1-c1ccccc1/C2=N/O`, the inhibition in assay [1] is 50.9% (active); in assay [2] it was 24.4%; in assay [3] it was 34.5%; in assay [4], 25.2%; in assay [5], 21.1%; in assay [6] it was 42.4%.
With `COc1ccc(-n2c(C)c(C(C)=O)c3cc(O)ccc32)cc1`, the inhibition is 76.1% (active) in assay [1]; 55.6% (active) in assay [2]; 64.1% (active) in assay [3]; 56.6% (active) in assay [4]; -5.76% in assay [5]; 54% (active) in assay [6].
On to `CC(C)(C)c1ccc(Oc2ccc(N)cn2)cc1`, for which the inhibition in assay [1] is 39.6%; in assay [2], 20.4%; in assay [3] it was 2.49%; in assay [4], 18.6%; in assay [5] it was 69% (active); in assay [6], 88.9% (active).
As to `Cc1c(C(C)NC(=O)c2cc(COc3cccc4cnccc34)on2)cnn1C` (stereo not drawn), the inhibition in assay [1] is 32.4%; in assay [2] it was 40.4% (active); in assay [3], 38.3%; in assay [4], 33.8% (active); in assay [5], 7.45%; in assay [6] it was 46.9% (active).
In the case of `Cc1ccc2occ(/C=N/NC(=O)[C@@H](N)Cc3ccccc3)c(=O)c2c1`, the inhibition in assay [1] is 37.9%; in assay [2] it was 17%; in assay [3], 15.7%; in assay [4] it was 23.3%; in assay [5], 4.17%; in assay [6] it was 44.1%.
With `CC1(C)Cc2c(ccc3ccccc23)C(=O)N1`, the inhibition in assay [1] was 55.7% (active); in assay [2], 37.2% (active); in assay [3], 55% (active); in assay [4] it was 23.7%; in assay [5], -22.7%; in assay [6] it was 32.1%.
Turning to `COc1ccc(-c2[nH]ncc2-c2ccc3c(c2)OCCO3)c(O)c1`, the inhibition in assay [1] was 74.4% (active); in assay [2], 58.3% (active); in assay [3] it was 72% (active); in assay [4], 59.5% (active); in assay [5], 11.7%; in assay [6], 47.5% (active).
